The assay has as its target Protein deacetylase HDAC6 (Homo sapiens) (UniProt Q9UBN7). Put plainly: inhibitors of recombinant human HDAC6 – biochemical, selectivity assay for E-cadherin restoration project, profiling panel (AID 651906).

Activity calls are given as the source filed them. No rule for the calls is given here.

Protein deacetylase HDAC6 (Homo sapiens), sequence (Q9UBN7 whole entry, looked up): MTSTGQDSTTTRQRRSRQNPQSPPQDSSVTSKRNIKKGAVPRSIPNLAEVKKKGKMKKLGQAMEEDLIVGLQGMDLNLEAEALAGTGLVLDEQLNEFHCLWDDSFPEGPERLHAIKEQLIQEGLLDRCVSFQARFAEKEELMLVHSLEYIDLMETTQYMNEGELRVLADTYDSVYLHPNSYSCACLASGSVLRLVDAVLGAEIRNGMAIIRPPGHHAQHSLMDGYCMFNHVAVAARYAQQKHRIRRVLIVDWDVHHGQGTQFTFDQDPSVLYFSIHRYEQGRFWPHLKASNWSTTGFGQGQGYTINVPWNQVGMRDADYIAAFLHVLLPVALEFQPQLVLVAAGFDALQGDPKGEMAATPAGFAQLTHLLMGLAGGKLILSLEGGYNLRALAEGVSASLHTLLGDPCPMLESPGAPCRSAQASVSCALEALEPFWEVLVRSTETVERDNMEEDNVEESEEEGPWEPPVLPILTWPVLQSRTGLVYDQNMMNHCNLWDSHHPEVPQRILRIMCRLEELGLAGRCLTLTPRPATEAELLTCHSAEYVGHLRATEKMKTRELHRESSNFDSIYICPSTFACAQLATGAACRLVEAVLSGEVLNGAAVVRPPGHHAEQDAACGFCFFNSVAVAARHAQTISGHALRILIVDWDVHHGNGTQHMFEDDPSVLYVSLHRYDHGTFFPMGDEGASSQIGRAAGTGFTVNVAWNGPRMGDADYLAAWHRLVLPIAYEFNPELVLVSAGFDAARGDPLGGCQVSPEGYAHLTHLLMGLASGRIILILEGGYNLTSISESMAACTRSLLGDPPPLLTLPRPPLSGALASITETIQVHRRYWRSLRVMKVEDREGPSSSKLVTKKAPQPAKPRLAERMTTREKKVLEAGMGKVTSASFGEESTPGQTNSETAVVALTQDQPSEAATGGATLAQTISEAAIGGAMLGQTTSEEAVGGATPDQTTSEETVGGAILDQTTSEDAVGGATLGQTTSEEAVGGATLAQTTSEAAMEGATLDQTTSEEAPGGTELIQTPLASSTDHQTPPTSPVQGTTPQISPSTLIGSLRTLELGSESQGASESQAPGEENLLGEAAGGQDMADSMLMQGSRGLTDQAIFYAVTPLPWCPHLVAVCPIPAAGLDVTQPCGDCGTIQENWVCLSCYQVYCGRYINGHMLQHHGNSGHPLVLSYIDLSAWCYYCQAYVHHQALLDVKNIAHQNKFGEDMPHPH

For the compound `O=C(NCCCNC(=O)c1ccc[nH]c1=O)c1cc(-c2ccccc2)on1`, the outcome was inactive.

These data come from PubChem BioAssay AID651906 (Vanderbilt Specialized Chemistry Center, 2012).
